Consider 39 compounds from PubChem BioAssay (EPA / NIEHS).

Each structure is given as a SMILES string. The source holds several records for some structures; these can differ, active in one and inactive in another. The source made the active and inactive calls. The calls were made as follows: active = hit-call score of the fitted dose curve at least 0.9, where 1 is the maximum; inactive = score below 0.9.

As usually defined, the AC50 is the concentration at which the activity in the assay is half-maximal.

The assay in a line: ATG_AP_1_CIS: Attagene CIS-FACTORIAL HepG2 Assay for human Activator Protein 1 (AP-1) (AID 2282931). To be noted: HepG2 Attagene cis-factorial AP-1 reporter mRNA; actives raise or lower the signal. The procedure:
ATG_CIS is a cell-based, multiplexed-readout assay that uses HepG2, a human liver cell line, with measurements taken at 24 hours after chemical dosing in a 24-well plate.ATG_AP_1_CIS is one of 52 assay component(s) measured or calculated from the ATG_CIS assay. It is designed to make measurements of mRNA induction, a form of inducible reporter, as detected with fluorescence intensity signals by Reverse transcription polymerase chain reaction (RT-PCR) and Capillary electrophoresis technology.Data from the assay component ATG_AP_1_CIS was analyzed into 1 assay endpoint. This assay endpoint, ATG_AP_1_CIS, was analyzed with bidirectional fitting relative to DMSO as the negative control and baseline of activity. Using a type of inducible reporter, measures of mRNA for gain or loss-of-signal activity can be used to understand the reporter gene at the transcription factor-level as they relate to the gene FOS and JUN. Furthermore, this assay endpoint can be referred to as a primary readout, because this assay has produced multiple assay endpoints where this one serves a reporter gene function. To generalize the intended target to other relatable targets, this assay endpoint is annotated to the dna binding intended target family, where the subfamily is basic leucine zipper.
Human liver HepG2 cells are transiently transfected with multiple reporter transcription units (MRTUs) in 6-well plates using FuGene 6 reagent (Roche; 3 ml FuGene/1 mg DNA). The MRTU constructs are regulated by a cis-regulating element (promoter). […] A major difference between the CIS and TRANS system is that in CIS activities of endogenous TFs are measured, whereas the TRANS assay evaluates changes in activities of exogenous, chimeric NR-Gal4 proteins. […] At the end of 24 hour incubation, total RNA was isolated using TriZol reagent (Invitrogen). The isolated RNA is then reverse-transcribed using oligo(dT) primer and Mo-MLV reverse transcriptase (Invitrogen) with DNAse I (Ambion) treatment for 30 min. The one-tenth of the produced cDNA was amplified by PCR using Taq DNA polymerase (Invitrogen) and two reporter sequence-specific primers. The PCR products were fluorescently labeled by primer extension with 6-arboxyfluorescein (6-FAM) 5'-labeled reporter sequence-specific primer (2 min at 95 C, 20 s at 68 C and 10 min at 72 C) and these products were digested with 5U of HpaI (New England Biolabs) for 2h at 37 C. The fragments were purified using Qiaquick PCR columns (Qiagen), analyzed on an ABI 3130xL genetic analyzer (Applied Biosystems) with peak positions identified by using a set of X-rhodamine (ROX)-labeled MapMarker1000 molecular weight standards (BioVentures). The raw capillary electrophoresis data was processed using Attagraph software (Attagene).
Regarding `Oc1c(Br)cc(Br)cc1Br`, the AC50 was 27.7 µM (active).

For `CCOP(=O)(OCC)SCCSCC`, the result was inactive. As to `COc1ccc(N)cc1`, the compound was classed as inactive. `CCCCN(CCCCO)N=O`: the compound was called inactive. For the compound `O=C1c2ccccc2C(=O)C1C(=O)C(c1ccccc1)c1ccc(Cl)cc1` (stereo not given), the AC50 was 5.27 µM (active).

Regarding `C#CCO`, the compound was called inactive.

Consider `Nc1nc(N)nc(Cl)n1`, for which the compound was called inactive. With `CC(C)(C#N)N=NC(C)(C)C#N`, the outcome was inactive. `O=C(O)COc1ccc(Cl)cc1`: the compound was classed as inactive.

As for `CNC(=O)N(C)c1nc2ccccc2s1`, the result was inactive. `CCOC(=O)c1ccccc1S(=O)(=O)NC(=O)Nc1nc(Cl)cc(OC)n1`: the outcome was inactive. For the compound `COCCl`, the compound was called inactive. Regarding `CN(C)c1ccc(N=O)cc1`, the compound was called inactive.

Turning to `c1ccc2sc(SNC3CCCCC3)nc2c1`, the AC50 is 52.1 µM (active). As to `OCCN(CCO)CCO`, the compound was classed as inactive. In the case of `CN(C)C(=S)S`, the AC50 is 25.9 µM (active). Take `CN(C)[C@@H]1C(=O)C(C(N)=O)=C(O)[C@@]2(O)C(=O)C3=C(O)c4c(O)ccc(Cl)c4[C@@](C)(O)[C@H]3C[C@@H]12`: the AC50 is 26.3 µM (active). Consider `Nc1ccc(N)cc1`, for which the AC50 was 70.9 µM (active) and the outcome was inactive.

As to `O=[N+]([O-])c1ccc(Nc2ccccc2)cc1`, the outcome was inactive.

On to `CCCCN(CCCC)C(=S)[S-].CCCCN(CCCC)C(=S)[S-].[Ni+2]`, for which the result was inactive. Turning to `CCOc1cc(C=O)ccc1O`, the outcome was inactive. Consider `BrCc1ccc(Br)cc1`, for which the call was inactive. The same measure, in the same setting: the value for `C[C@H]1C(=O)O[C@@H]2CCN3CC=C(COC(=O)[C@](C)(O)[C@]1(C)O)[C@H]23` was “inactive”; that for `Cc1cc(C(F)(C(F)(F)F)C(F)(F)F)ccc1NC(=O)c1cccc(I)c1C(=O)NC(C)(C)CS(C)(=O)=O` was “inactive”. For the compound `CCC(C)(C#N)N=NC(C)(C#N)CC` (stereo not given), the result was inactive.

Consider `Cc1cccc(N=Nc2ccc(N(C)C)cc2)c1`, for which the compound was classed as inactive.

With `COc1ccccc1N`, the compound was classed as inactive.

In the case of `O=C(O)c1cc(I)cc(I)c1I`, the call was inactive. Regarding `Nc1c(Oc2ccccc2)cc(O)c2c1C(=O)c1ccccc1C2=O`, the outcome was inactive. Consider `Cc1ccc2nc3sc(=O)sc3nc2c1`, for which the compound was called inactive. For the compound `CN(C1CCCCC1)C1CCCCC1`, the call was inactive. `c1csc(-c2ccc(-c3cccs3)s2)c1`: the AC50 was 8.14 µM (active). For the compound `Nc1cccnc1`, the outcome was inactive. As to `C#C[C@]1(O)CC[C@H]2[C@@H]3CCC4=CC(=O)CC[C@]4(C)[C@H]3CC[C@@]21C`, the compound was called inactive. As for `CC(C)N(C(=O)CCl)c1ccccc1`, the concentration at half-maximal activity (AC50) was 11.6 µM (active). On to `CCC[N+](CCC)(CCC)CCC`, for which the compound was called inactive. Still for that read-out and setting: the value for `COC(F)(C(F)(F)C(F)(F)F)C(F)(C(F)(F)F)C(F)(F)F` (stereo not given) was “inactive”; that for `OC(c1ccc(Cl)cc1)(c1ccc(Cl)cc1)c1cccnc1` was “inactive”. As for `O=[N+]([O-])c1ccccc1O`, the compound was classed as inactive.
